RE007 growth inh – less growth of the S. pombe RE007 Vpr strain | S. pombe RE007 Vpr strain, BacTiter-Glo ATP luminescence, 24 h | Potency, µM (doses to about 92.2 µM), for inactives: at the top dose activity change, negative = less growth, most hits filed as inhibitors | 360,000 compounds, 0.21% hits; active = well fitted falling curve with a large enough effect; inconclusive = small, poorly fitted or top-dose-only effect; inactive = no such curve, though single readings can be large or run the other way; note: % is set by controls: 0 for no effect and ±100 for the full control effect; nearly all actives have a fitted effect of over 50% in size
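Fission yeast strain RE007, carrying one chromosomally integrated HIV-1 vpr copy, was seeded at OD 0.01 in PMG+AL medium with 23 nL pinned compound. After 24 h at 30 °C and 99% humidity, viability was read by BacTiter-Glo luminescence.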
SARS PLP yeast – blocks SARS-CoV papain-like protease in a yeast assay. S. cerevisiae expressing SARS-CoV PLpro, growth rescue. 330,000 compounds, 0.19% hits. AID 485353. Potency, µM (top dose mostly 32.9 µM), for the others: at the highest dose activity, positive = growth rescue, usual class: activators; calls by dose curve; note: 0% is about no effect; nearly all actives have a fitted effect of over 55% in size
NS1 inh – influenza NS1 inhibition; Potency, µM (highest dose often 46.1 µM), inactives show at the top dose activity, positive = more growth; 270,000 compounds, 0.4% hits; calls by dose curve; note: actives are rising curves; nearly all actives have a fitted effect of over 50% in size
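A cell-based growth assay was used: compounds that relieve NS1-induced slow growth of budding yeast raise OD600. Assay medium was yeast nitrogen base with ammonium sulphate and -URA supplement, pH 6.0, with 2% galactose.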
Pf growth 96h – inhibits malaria parasite growth, 96 h | P. falciparum luciferase reporter growth, 96 h | Potency, µM (titrated, usually from 28.7 µM), inactives show at the highest dose activity change, negative = inhibition, most hits filed as inhibitors | 320,000 compounds, 6.9% hits | AID 504834; note: % is set by controls: 0 for no effect and ±100 for the full control effect
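Plates of compound plus infected erythrocytes (2% hematocrit, 0.05% parasitemia final) incubate 96 hours, 37 C, 5% CO2. Detection reagent added; reduced luminescence from the parasites' luciferase reporter flags inhibition.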
Pf growth 48h – inhibits P. falciparum growth in the first generation, 48 h. P. falciparum luciferase growth in erythrocytes, 48 h. AID 504832. Potency, µM (titrated, usually from 28.7 µM), for the others: top-dose activity change, negative = inhibition, actives largely listed as inhibitors. 310,000 compounds, 5.9% hits; note: % is set by controls: 0 for no effect and ±100 for the full control effect
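First compound was added to culture medium, then infected red cells at 0.1% parasitemia and 2% hematocrit (final). After incubation at 37 C under 5% CO2, luciferase detection reagent was dispensed and light output recorded.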
* marks the source's active call; other numbers are inactive results; ? = inconclusive; · = no result given; [ ] = dose if it differs, or a comment. Shown are actives, neighbours in structure and some others; about 9.5% of the full set was active somewhere. Unless noted, calls come from the whole dose curve; as a rule, active = well fitted inhibition curve with a large enough effect; inconclusive = small, poorly fitted or top-dose-only effect, or another doubt; inactive = no such curve, though single readings can be large or run the other way. Potency is the fitted concentration of half-maximal effect.

SMILES	RE007 growth inh	SARS PLP yeast	NS1 inh	Pf growth 96h	Pf growth 48h
CCOC(=O)c1cnc2ccccc2c1NCCO	6%	2%	-5%	?	-7%
O=C(C1CC1)N1CCc2cc(S(=O)(=O)NCCCN3CCCCC3)ccc21	-6%	6%	3%	?	?
O=C1C=C(c2ccc3[nH]ccc3c2)C[C@@H](c2ccc(Cl)cc2)C1	-1%	-3%	·	4.7µM*	2.6µM*
CCOC(=O)/C(C#N)=N/Nc1c(C)n(C)n(-c2ccccc2)c1=O	6%	0%	·	?	-25%
Cn1nc(C(C)(C)C)cc1C(=O)N1CCCC(c2cc(C(=O)Nc3ccccc3Cl)no2)C1 (configuration not stated)	-1%[18.4 µM]	·	·	·	·
C=CCN1C(=O)c2ccc(C(=O)N(CC)CC(=O)Nc3c(F)cccc3F)cc2C1=O	-9%	-2%	·	0%	?
O=C(CN1CCN(S(=O)(=O)c2ccc(F)c(Cl)c2)CC1)N1CCNC1=O	9%	-4%	·	19%	-5%
O=C(CSc1nnc(-c2cccnc2)n1-c1ccccc1)Nc1ccccn1	-4%	-3%	-8%	10µM*	16%
Nc1ccccc1N=Cc1ccc(-c2cccc(Cl)c2)o1	?	-25%	·	?	10µM*
c1ccc(-c2cc(-c3ccc(N4CCOCC4)cc3)nc3ccccc23)cc1	3%	-10%	6%	13µM*	?
CCCCN=c1scc(-c2ccc3c(c2)NC(=O)CO3)n1N=C1CCCC1	13%	6%	17%	9.3µM*	·
O=C(CC1SC(=O)NC1=O)Oc1ccc(/C=N/NC(=O)c2ccccc2O)cc1 (configuration not stated)	21%	0%	2%	0%	-1%
O=C(NCCN1CCOCC1)c1ccccc1N1C(=O)[C@@H]2Cc3c([nH]c4ccccc34)C(c3ccc(F)cc3)N2C1=O (some centres not stated)	-14%	8%	-17%	?	?
Cc1cc(-n2c(C)cc(C(=O)CN3C(=O)NC4(CCCCC4)C3=O)c2C)no1	14%	-8%	-17%	19%	13µM*
O=[N+]([O-])c1ccccc1CNCCO	-12%	-5%	·	117%	35%
CCOC(=O)C1(CC2CCCCO2)CCN(Cc2nccn2-c2cccc(C)c2)CC1 (configuration not stated)	-8%	0%	-1%	0%	?
Cc1ccc(NC(=O)CSCC(=O)Nc2ccccc2N2CCCC2)cc1	4%	-4%	·	4%	29%
C=CCOC(=O)C1=C(C)NC(SC)=C(C#N)C1c1ccc(OCC)cc1 (configuration not stated)	-6%	4%	-52%	12µM*	8.3µM*
COc1cc(Cl)c(NS(=O)(=O)c2ccc(-c3ccc(=O)[nH]n3)o2)c(OC)c1	4%	-5%	-4%	56%	18%
COc1ncnc2c1oc1ccccc12	1%	-1%	-3%	4.7µM*	128%
Cc1ccc(/C=C/C(=O)Nc2ccc(S(N)(=O)=O)cc2)o1	-4%	1%	1%	-6%	6%
COc1cc(C(=O)Nc2cccc(-n3cnnn3)c2)cc(OC)c1OC	8%	2%	-1%	0%	1%
Cc1cccc(COCC(Cc2ccccc2)N2CCN(C(=O)c3cc(Cl)cc(Cl)c3)CCC2=O)c1 (configuration not stated)	-3%	-10%	24%	15µM*	?
Cc1cc(C)n(CCC(=O)N2CCCC(N3CCN(c4cccc(Cl)c4)CC3)C2)n1 (configuration not stated)	8%	5%	28%	7%	-14%
Cc1ccc(CNCC(O)(c2ccccc2)c2ccc(F)cc2)cc1 (configuration not stated)	8%	-6%	-11%	0%	?
SMILES	RE007 growth inh	SARS PLP yeast	NS1 inh	Pf growth 96h	Pf growth 48h
C=CCn1c(CSc2nc3ccccc3s2)nnc1SCC(=O)NCc1ccccc1	12%	-2%	-10%	10µM*	·
O=C(CC1Sc2ccccc2NC1=O)NNc1cc(Cl)ccc1Cl (configuration not stated)	22%	·	·	·	·
COCCCN1C(=O)C(CC(=O)NCCN2CCOCC2)CC(C(=O)N(C(C)C)C(C)C)=C1C (configuration not stated)	9%	·	·	·	·
Cc1cccc(-c2nc3c(c(=O)c4ccccc4n3C)c(=O)n2-c2ccccc2)c1	-14%	1%	6%	1.7µM*	1.7µM*
Cc1ccc(O)c(C(=O)c2cnn(C(=O)Cc3csc(C)n3)c2)c1	25µM*	-4%	-156%	·	·
Cn1c(NCc2ccco2)nc2c1c(=O)n(Cc1ccc(Cl)cc1)c(=O)n2C	6%	-3%	-48%	76%	9.3µM*
COCCN1CC(=O)N2C(c3cccc(C)c3)c3[nH]c4ccccc4c3C[C@H]2C1=O (some centres not stated)	·	1%	3%	12µM*	13µM*
